Data taken from PubChem BioAssay (NCATS).
Inconclusive results are not listed. A call without a number means that no potency is given here. Activity calls are given as the source filed them. Calls follow the shape of the dose curve; as a rule, active = well fitted curve in the direction sought with a large enough effect; inconclusive = small, poorly fitted or top-dose-only effect, or another doubt; inactive = no such curve, though single readings can be large; an effect the other way counts as inactive or inconclusive.

Key:
[1] = S16 Schwann cell viability assay (CellTiter-Glo assay) (AID 624031);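 also: cellular ATP luminescence as a viability measure; nearly all actives have a fitted effect of over 70% in size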
How it was run: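 Native S16 rat Schwann cells, 500-750 cells/well in DMEM with 10% FBS, dosed with compound after overnight culture and incubated 24h at 37 degree Celsius/5% CO2. Viability by CellTiter-Glo luminescence; % activity normalized to no-cell wells and DMSO-treated cells.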

[2] = tested on: 3D7; assay: qHTS profiling for inhibitors of Plasmodium falciparum proliferation (AID 504749); also: nearly all actives have a fitted effect of over 60% in size; also: potency is read from the fitted curve at half-maximal effect; details: P. falciparum in erythrocytes, SYBR Green DNA, 72 h; series mostly up to 12.8 µM
How it was run: (§1)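 SYBR Green fluorescence of parasite DNA, read after lysis and overnight dark incubation, measured growth over 72 h in erythrocyte culture at 0.3% parasitemia and 2.5% hematocrit. Data normalised to DMSO and 0.29 uM artemisinin, with plate-drift correction.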

[3] = tested on: ATS189; assay: as above; details: P. falciparum in erythrocytes, SYBR Green DNA, 72 h; series mostly up to 12.8 µM
How it was run: as §1

[4] = tested on: ATS95; assay: as above; details: P. falciparum in erythrocytes, SYBR Green DNA, 72 h; series mostly up to 12.8 µM
How it was run: as §1

[5] = tested on: C2A; assay: as above; details: P. falciparum in erythrocytes, SYBR Green DNA, 72 h; series mostly up to 12.8 µM
How it was run: as §1

[6] = tested on: CP192; assay: as above; details: P. falciparum in erythrocytes, SYBR Green DNA, 72 h; series mostly up to 12.8 µM
How it was run: as §1

[7] = tested on: CP238; assay: as above; details: P. falciparum in erythrocytes, SYBR Green DNA, 72 h; series mostly up to 12.8 µM
How it was run: as §1

[8] = tested on: CP252; assay: as above; details: P. falciparum in erythrocytes, SYBR Green DNA, 72 h; series mostly up to 12.8 µM
How it was run: as §1

[9] = tested on: CP262; assay: as above; details: P. falciparum in erythrocytes, SYBR Green DNA, 72 h; series mostly up to 12.8 µM
How it was run: as §1

[10] = tested on: CP265; assay: as above; details: P. falciparum in erythrocytes, SYBR Green DNA, 72 h; series mostly up to 12.8 µM
How it was run: as §1

[11] = tested on: CP268; assay: as above; details: P. falciparum in erythrocytes, SYBR Green DNA, 72 h; series mostly up to 12.8 µM
How it was run: as §1

[12] = tested on: Dd2; assay: as above; details: P. falciparum in erythrocytes, SYBR Green DNA, 72 h; series mostly up to 12.8 µM
How it was run: as §1

[13] = tested on: N140; assay: as above; details: P. falciparum in erythrocytes, SYBR Green DNA, 72 h; series mostly up to 12.8 µM
How it was run: as §1

[14] = tested on: P93_24; assay: as above; details: P. falciparum in erythrocytes, SYBR Green DNA, 72 h; series mostly up to 12.8 µM
How it was run: as §1

[15] = tested on: PC15; assay: as above; details: P. falciparum in erythrocytes, SYBR Green DNA, 72 h; series mostly up to 12.8 µM
How it was run: as §1

[16] = tested on: PC49; assay: as above; details: P. falciparum in erythrocytes, SYBR Green DNA, 72 h; series mostly up to 12.8 µM
How it was run: as §1

[17] = tested on: SC27B; assay: as above; details: P. falciparum in erythrocytes, SYBR Green DNA, 72 h; series mostly up to 12.8 µM
How it was run: as §1

[18] = tested on: TAB109; assay: as above; details: P. falciparum in erythrocytes, SYBR Green DNA, 72 h; series mostly up to 12.8 µM
How it was run: as §1

[19] = tested on: CP247; assay: as above; details: P. falciparum in erythrocytes, SYBR Green DNA, 72 h; series mostly up to 12.8 µM
How it was run: as §1

[20] = tested on: TAB165; assay: as above; details: P. falciparum in erythrocytes, SYBR Green DNA, 72 h; series mostly up to 12.8 µM
How it was run: as §1

Structure (SMILES)	outcome [1]	Potency [2]	Potency [3]	Potency [4]	Potency [5]	Potency [6]	Potency [7]	Potency [8]	Potency [9]	Potency [10]	Potency [11]	Potency [12]	Potency [13]	Potency [14]	Potency [15]	Potency [16]	Potency [17]	Potency [18]	Potency [19]	Potency [20]
C[C@@]12CC[C@H]3[C@@H](CCC4=CC(=O)CC[C@]43C)[C@H]1CC[C@H]2C(=O)CO	inactive	inactive	inactive	inactive	inactive	inactive	inactive	inactive	inactive	inactive	inactive	inactive	inactive	inactive	inactive	inactive	inactive	inactive		
CO[C@H]1[C@H](O[C@H]2O[C@@H](C)[C@@H](O[C@@H]3C[C@](C)(O)[C@H](OC(=O)CC(C)C)[C@H](C)O3)[C@@H](N(C)C)[C@@H]2O)[C@@H](CC=O)C[C@@H](C)[C@@H](O)/C=C\C=C/C[C@@H](C)OC(=O)C[C@H]1OC(C)=O	inactive	inactive							2.28 µM (active)			1.41 µM (active)				inactive	inactive	1 µM (active)		
Cc1cccc(C)c1NC(=O)[C@H](C)N	inactive	inactive	inactive	inactive	inactive		inactive	inactive		inactive		inactive	inactive	inactive	inactive	inactive	inactive	inactive	inactive	inactive
CCOC(=O)[C@H](CCc1ccccc1)N[C@@H](C)C(=O)N1[C@H](C(=O)O)C[C@H]2CCC[C@@H]21	inactive	inactive	inactive	inactive	inactive	inactive	inactive	inactive	inactive	inactive	inactive	inactive	inactive	inactive	inactive	inactive	inactive	inactive	inactive	inactive
C[C@H](N[C@@H](C)COc1ccccc1)[C@H](O)c1ccc(O)cc1	inactive	inactive	inactive	inactive	inactive	inactive	inactive	inactive	inactive	inactive	inactive		inactive	inactive	inactive	inactive	inactive	inactive	inactive	inactive
CO[C@]1(NC(=O)C2SC(=C(C(N)=O)C(=O)O)S2)C(=O)N2C(C(=O)O)=C(CSc3nnnn3C)CS[C@H]21 (stereo partly drawn)	inactive	inactive	inactive	inactive	inactive	inactive	inactive	inactive	inactive	inactive	inactive	inactive	inactive		inactive	inactive	inactive	inactive	inactive	inactive
CN1C(=O)C[C@H](c2ccccc2)C1=O		inactive	inactive	0.0071 µM (active)	inactive	inactive	inactive	inactive	inactive		inactive	inactive	inactive	inactive	inactive	inactive	inactive	0.005 µM (active)	inactive	inactive
C=CCN1C(=CCO)[C@H]2C[C@H]3[C@@H]1CC[C@@]31c3ccccc3N3C=C4[C@@H]5N(/C=C/2[C@H]31)c1ccccc1[C@]51CC[C@H]2[C@H]1C[C@@H]4/C(=C/CO)N2CC=C	inactive	inactive	inactive	inactive	inactive	inactive	inactive	inactive	inactive	inactive	inactive	inactive	inactive	inactive	inactive	inactive	inactive	inactive	inactive	inactive
COc1cc(N)c(Cl)cc1C(=O)N[C@H]1CCN(CCCOc2ccc(F)cc2)C[C@H]1OC	inactive					inactive			3.61 µM (active)	3.98 µM (active)	inactive	3.55 µM (active)			inactive	inactive				3.55 µM (active)
COC(=O)C1=C(C)NC(C)=C(C(=O)OC(C)C)[C@H]1c1cccc2nonc12	inactive				inactive	inactive	inactive			inactive		inactive	3.16 µM (active)	inactive	inactive	inactive				
C[C@H](Oc1ccccc1)C(=O)N[C@@H]1C(=O)N2[C@@H]1SC(C)(C)[C@@H]2C(=O)O	inactive	inactive	inactive	inactive	inactive	inactive	inactive	inactive	inactive	inactive	inactive	inactive	inactive	inactive	inactive	inactive	inactive	inactive	inactive	inactive
CCC(=O)O[C@@H]1[C@H](C)O[C@H](O[C@H]2[C@@H](N(C)C)[C@H](O)[C@@H](O[C@@H]3[C@@H](CC=O)C[C@@H](C)[C@@H](O)/C=C\C=C/C[C@@H](C)OC(=O)C[C@@H](OC(=O)CC)[C@H]3OC)O[C@H]2C)C[C@]1(C)O	inactive	inactive	inactive	inactive	inactive	inactive						3.16 µM (active)			inactive	inactive	inactive		inactive	inactive
COc1cc2nc(N3CCN(C(=O)[C@@H]4CCCO4)CC3)nc(N)c2cc1OC	inactive	inactive	inactive	inactive	inactive	inactive	inactive	inactive	inactive	inactive	inactive	inactive	inactive	inactive	inactive	inactive	inactive	inactive	inactive	inactive
CNC[C@H](O)c1ccc(OC(=O)C(C)(C)C)c(OC(=O)C(C)(C)C)c1	inactive	inactive	inactive	inactive	inactive	inactive	inactive	inactive	inactive	inactive	inactive	inactive	inactive	inactive		inactive	inactive	inactive	inactive	inactive
O=C1O[C@H](CN2CCOCC2)CN1/N=C\c1ccc([N+](=O)[O-])o1	inactive		inactive	inactive	inactive	inactive	inactive	inactive	inactive		inactive				inactive		inactive		inactive	
C[N+]12CCC(CC1)[C@@H](OC(=O)C(O)(c1ccccc1)c1ccccc1)C2	inactive	inactive	inactive	inactive	inactive	inactive	inactive	inactive	inactive	inactive	inactive	inactive	inactive	inactive	inactive	inactive	inactive	inactive	inactive	inactive
CC[N+](CC)(CC)CC[C@](O)(c1ccccc1)C1CCCCC1	inactive	inactive	inactive	inactive	inactive	inactive	inactive	inactive	inactive	inactive	inactive	inactive	inactive	inactive	inactive	inactive	inactive	inactive	inactive	inactive
C#C[C@@]1(O)CC[C@@H]2[C@@H]3CCC4=C(CCC(=O)C4)[C@H]3CC[C@]21C	inactive																			
COc1ccc(C[C@@](C)(N)C(=O)O)cc1OC	inactive	inactive	inactive	inactive	inactive	inactive	inactive	inactive	inactive	inactive	inactive	inactive	inactive	inactive	inactive	inactive	inactive	inactive	inactive	inactive
CC(=O)O[C@]1(C(C)=O)CC[C@@H]2[C@@H]3C=C(C)C4=CC(=O)CC[C@@]4(C)[C@H]3CC[C@]21C	inactive	inactive	inactive	inactive	inactive	inactive	inactive	inactive	inactive	inactive	inactive	inactive	inactive	inactive	inactive	inactive	inactive	inactive	inactive	inactive
CC(=O)[C@@]1(O)CC[C@H]2[C@H]3C[C@@H](C)C4=CC(=O)C=C[C@]4(C)[C@@]3(F)[C@@H](O)C[C@]21C	inactive	inactive	inactive	inactive	inactive	inactive	inactive	inactive	inactive	inactive	inactive	inactive	inactive	inactive	inactive	inactive	inactive	inactive		inactive
NS(=O)(=O)c1cc2c(cc1Cl)N[C@@H](CC1CCCC1)NS2(=O)=O	inactive	inactive	inactive	inactive	inactive	inactive	inactive	inactive	inactive	inactive	inactive	inactive	inactive	inactive	inactive		inactive	inactive	inactive	inactive
CC1(C)O[C@@H]2C[C@H]3[C@H]4C[C@H](F)C5=CC(=O)CC[C@]5(C)[C@@H]4[C@H](O)C[C@]3(C)[C@]2(C(=O)CO)O1	inactive	inactive	inactive	inactive	inactive		inactive	inactive	inactive	inactive	inactive	inactive	inactive	inactive	inactive	inactive	inactive	inactive	inactive	inactive
O=C(NC[C@@H](O)CO)c1c(I)c(C(=O)NC[C@@H](O)CO)c(I)c(N(CCO)C(=O)CO)c1I	inactive	inactive	inactive	inactive	inactive	inactive	inactive	inactive	inactive	inactive	inactive	inactive	inactive	inactive	inactive	inactive	inactive	inactive	inactive	inactive
